From PubChem
IL-1B inflam inh = qHTS for Inhibitors of Inflammasome Signaling: IL-1-beta AlphaLISA Primary Screen; hit rate 4.7% among 360,000; activity change, % at 57.5 µM; AID 743279, 2014; THP-1 LPS/ATP IL-1B secretion, AlphaLISA, 16 h; active compounds read low; in the data active = activity change below about -50%; inconclusive = mostly about -30% to -49%; also: % is scaled to controls: 0 for no effect and ±100 for the full control effect
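THP-1 cells pretreated 1 hr with compounds (up to 57.5 uM final), then stimulated with LPS (250 ng/mL final) plus ATP (1.25 mM final); secreted IL-1B measured by AlphaLISA after 16 hr, decreased signal indicating inhibition.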
TGFb SMAD3 inh = qHTS for Inhibitors of TGF-b | HepG2 CAGA-GFP TGF-b/SMAD3 reporter, GFP fluorescence, 18 h; TGF-beta stimulated, 500 pg/mL final | Potency, µM (highest dose often 46.1 µM), inactives show at the top dose activity, negative = inhibition, hits mostly inhibitors | hit rate 1.2% among 410,000 | AID 588855, 2011; also: potency is read from the fitted curve at half-maximal effect; % is scaled to controls: 0 for no effect and ±100 for the full control effect; nearly all actives have a fitted effect of over 65% in size
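First, reporter cells (HEPG2 CAGA-GFP) rested 2 h at 37 degrees C. Next, compounds were pinned in and TGF-beta added to 500 pg/mL final. After 18 h, GFP was imaged per cell and summed per well.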
HT1080 IDH1KD tx = qHTS for induction of synthetic lethality in tumor cells producing 2HG: qHTS for the HT-1080-IDH1KD cell line. HT-1080 IDH1 knockdown viability, ATP luminescence, 48 h. Potency, µM (doses to about 46.1 µM), inactives show at the highest dose activity, negative = toxicity, hits mostly cytotoxic. hit rate 2% among 360,000. AID 686971, 2013;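 also: potency is read from the fitted curve at half-maximal effect; 0% = DMSO wells and -100% = cell-free medium wells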
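IDH1KD HT-1080 cells, 750/well, RPMI + 5% FBS; compound pinned after 2 h settling; 48 h, 37 °C; CellTiter-Glo luminescence; % activity normalised to DMSO and no-cell wells; curves fitted, classed by r2 and efficacy.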
Giardia kill = Small Molecules that selectively kill Giardia lamblia: qHTS; Giardia lamblia trophozoite viability; activity change, % at 7.66 µM, hits read low; hit rate 0.15% among 340,000; in the data active = activity change below about -80%; inconclusive = between about -30% and that limit;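 also: parasites exposed to compound for two days anaerobically before the ATP read; % is scaled to controls: 0 for no effect and ±100 for the full control effect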
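Media and compound were dispensed first, then trophozoites at 100 cells/well; plates sat 48 hrs at 37 deg C without oxygen before ATP luminescence reagent was added and read after 15-30 min at room temperature.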
HT1080-NT tox = qHTS for induction of synthetic lethality in tumor cells producing 2HG: qHTS for the HT-1080-NT fibrosarcoma cell line | HT-1080-NT fibrosarcoma viability, CellTiter-Glo ATP luminescence, 48 h | hit rate 1.6% among 360,000 | Potency, µM (doses to about 46.1 µM), inactives show top-dose activity, negative = less viability, usual class: cytotoxic | AID 686970, 2013;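 also: NT is the 2HG producing partner of a matched IDH1 knockdown line; potency is read from the fitted curve at half-maximal effect; 0% = DMSO-treated cells and -100% = media-only wells without cells; nearly all actives have a fitted effect of over 55% in size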
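Viability by CellTiter-Glo luminescence after 48 h compound exposure at 37C of HT-1080-NT cells (750/well, RPMI, 5% FBS). % activity scaled between DMSO wells and medium-only wells, then curve-fitted and categorized by curve class.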
HepG2 tox-1 = qHTS for Inhibitors of TGF-b: Cytotox Counterscreen; HepG2 CAGA-GFP viability, ATP luminescence, 18 h; Potency, µM (top dose mostly 46.1 µM), without a hit: at the top dose activity change, negative = cytotoxicity, hits mostly cytotoxic; hit rate 0.76% among 410,000; also: potency is read from the fitted curve at half-maximal effect
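CellTiter-Glo luminescence gave cytotoxicity after 18 hours at 37 degrees C. The cells were HepG2 CAGA-GFP in 1% FBS DMEM, stimulated with 500 pg/mL TGF-beta after compound addition. %Activity was normalised to no-cell wells (complete cell-killing) and DMSO (no toxicity), and curves were fitted and classified.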
TGFb CAGA inh = qHTS for Inhibitors of TGF-b: Confirmation of Cherry Picks; Potency, µM (top dose mostly 46.1 µM), inactives show top-dose activity, negative = inhibition, actives largely listed as inhibitors; AID 720534, 2013; HepG2 CAGA-GFP TGF-b reporter, GFP fluorescence, 18 h; cells stimulated with TGF-beta, 500 pg/mL; hit rate 63% among 1,600; shares compounds with TGFb SMAD3 inh; also: potency is read from the fitted curve at half-maximal effect; % is scaled to controls: 0 for no effect and ±100 for the full control effect; nearly all actives have a fitted effect of over 65% in size
HepG2 tox-2 = qHTS for Inhibitors of TGF-b: Cytotox Counterscreen for Cherry Picks; hit rate 27% among 1,600; AID 720535, 2013; shares compounds with TGFb SMAD3 inh; Potency, µM (series often up to 46.1 µM), for inactives: at the highest dose activity, negative = cytotoxicity, most hits filed as inhibitors; HepG2 CAGA-GFP viability, ATP luminescence, 18 h; cells stimulated with TGF-beta, 500 pg/mL; also: potency is read from the fitted curve at half-maximal effect; % is scaled to controls: 0 for no effect and ±100 for the full control effect; nearly all actives have a fitted effect of over 70% in size
TGFb CCL64 inh = qHTS for Inhibitors of TGF-b: CCL64 Cells Orthogonal Assay for Cherry Picks | shares compounds with TGFb SMAD3 inh | CCL64 CAGA-GFP reporter, TGF-b stimulated, GFP fluorescence, 18 h | Potency, µM (highest dose often 46.1 µM), inactives show at the top dose activity, negative = inhibition, hits mostly inhibitors | hit rate 41% among 1,600 | AID 720536, 2013; also: potency is read from the fitted curve at half-maximal effect; nearly all actives have a fitted effect of over 65% in size
TGFb COP inh = qHTS for Inhibitors of TGF-b: Hit Validation in HepG2 Cells using COP promoter; shares compounds with TGFb SMAD3 inh; HepG2 COP-GFP TGF-b reporter, GFP fluorescence, 18 h; cells stimulated by added recombinant TGF-beta; Potency, µM (titrated, usually from 46.1 µM), for inactives: at the highest dose activity, negative = inhibition, most hits filed as inhibitors; hit rate 3% among 1,600; AID 720537, 2013; also: potency is read from the fitted curve at half-maximal effect; nearly all actives have a fitted effect of over 70% in size
Active calls of the source: *; i = inactive; ? = inconclusive; . = not tested or not shown; [ ] = another dose, or the depositor's remark. In the library only some 6.5% were active in any assay of this set; here they are far more common. Unless noted, calls follow the shape of the dose curve; as a rule, active = well fitted curve in the direction sought with a large enough effect; inconclusive = small, poorly fitted or top-dose-only effect, or another doubt; inactive = no such curve, though single readings can be large; an effect the other way counts as inactive or inconclusive.

SMILES | IL-1B inflam inh | TGFb SMAD3 inh | HT1080 IDH1KD tx | Giardia kill | HT1080-NT tox | HepG2 tox-1 | TGFb CAGA inh | HepG2 tox-2 | TGFb CCL64 inh | TGFb COP inh
CC[C@]12c3[nH]c4cc(-c5ccco5)ccc4c3CCN1C(=O)[C@@H](CC(=O)NCc1cccc(C(F)(F)F)c1)C[C@@H]2C(=O)N1CCN(C(=O)c2ccco2)CC1 | -51.4* | 11.2µM* | -20.7% | 28.3 | -11.1% | -5.4% | 4.11µM* | -27.3% | ? | 17.7%
O=C(COC(=O)c1ccc2ccccc2n1)Nc1cccc(S(=O)(=O)NC2=NCCCCC2)c1 | 2.1 | -2.4% | -5.7% | 5.5 | -8.3% | -74.8% | . | . | . | .
CCc1nc2ccccc2c(C(=O)OCC(=O)Nc2cccc(S(=O)(=O)NC3=NCCCCC3)c2)c1C | -83.7* | 11.2µM* | ? | 0.8 | ? | -22.2% | 7.31µM* | ? | ? | 21.2%
COc1ccc(C(CC(=O)Nc2ccc(C)cn2)N2Cc3ccccc3C2=O)cc1 (stereo unspecified) | 59.0 | 15.4% | -12.4% | -18.4 | 0.0% | -3.9% | . | . | . | .
COc1ccc2[nH]c3c(c2c1)CCNC3=O | . | -7.3% | . | ? | . | -17.1% | . | . | . | .
COc1cccc(C2=C(C(C)=O)Sc3nnc(C4CCCCC4)n3N2C(C)=O)c1 | . | ? | . | . | . | -53.3% | . | . | . | .
COC(=O)N1CC(c2ccccc2)CC1=O (stereo unspecified) | 0.0 | -11.6% | -22.6% | -0.2 | 4.0%[9.24 µM] | -0.8% | . | . | . | .
COc1ccc(NC(=O)CCCNC(=O)c2ccc(Cl)cc2)c(OC)c1 | 45.9 | 4.0% | 15.1% | -6.3 | -14.5% | 9.5% | . | . | . | .
Nc1c(-c2ccc(Cl)cc2)cnn1-c1cccc([N+](=O)[O-])c1 | -1.3 | -22.9% | 17.3% | -6.5 | 3.8% | -24.0% | . | . | . | .
CCOc1ccc(CCNC(=O)CS(=O)(=O)Cc2nc(-c3ccc(OC)cc3)oc2C)cc1 | 20.9 | ? | -14.6% | -3.2 | 2.8% | -11.3% | . | . | . | .
COC(=O)[C@@]12C[C@@H](CC(=O)N3CCSCC3)C(=O)N(CCc3ccc(OC)c(OC)c3)C1=CCC(C)(C)C2 | ? | . | 0.6% | . | 2.1% | . | . | . | . | .
O=C(N/N=C/c1ccc2c(c1)OCO2)c1cc(-c2ccccc2Cl)nc2ccccc12 | 24.3 | ? | 10.0% | -18.1 | -1.2% | -5.5% | -9.8% | -9.0% | -1.3% | -18.4%
Cc1ccccc1NC(=O)c1ccc(Nc2c([N+](=O)[O-])cc([N+](=O)[O-])c3ccccc23)cc1 | i | ? | -7.7% | -5.5 | -17.3% | -19.7% | ? | -18.5% | 2.3% | -0.8%
CC[C@]12c3[nH]c4cc(-c5ccco5)ccc4c3CCN1C(=O)[C@@H](CC(=O)NC/C=C(\C)CCC=C(C)C)C[C@@H]2C(=O)N1CCN(C(=O)c2ccco2)CC1 | ? | 10µM* | ? | -9.9 | -20.3% | -20.4% | 10.3µM* | -12.7% | 13µM* | 2.3%
COc1cc2c(c(OC)c1OC)-c1ccc(SC)c(=O)cc1C(NC=O)CC2 (stereo unspecified) | 29.7 | -90.9% | ? | 3.3 | 0.0461µM* | -33.7% | ? | 23.1µM* | ? | 43.5%
CC1=C(C(=O)Nc2cccc(F)c2)C(c2ccsc2)C2=C(CC(C)(C)CC2=O)N1 (stereo unspecified) | 47.9 | 10µM* | 2.06µM* | -0.5 | ? | -2.5% | ? | -9.9% | -22.4% | -9.8%
Cc1cc(NC(=O)CS(=O)(=O)c2cn(Cc3cccc(Br)c3)c3ccccc23)no1 | -54.3* | 10µM* | 20.6µM* | . | ? | -9.7% | 11.6µM* | -14.8% | ? | 31.3%
CCc1ccccc1NC(=S)/N=C(\N)Nc1nc(C)c2cc(C)ccc2n1 | -101.3* | ? | -28.7% | -19.5 | -9.3% | -2.6% | 4.11µM* | -25.9% | ? | 30.0%
CCOC(=O)c1sc(NC(=O)CSc2nnc(Cc3ccccc3)o2)c(C#N)c1C | -19.2 | -9.9% | -4.0%[9.24 µM] | 6.3 | 7.7% | 3.8% | . | . | . | .
O=C(Nc1cccnc1)Nc1ccccc1Cl | 10.1 | -2.9% | -1.6% | -0.1 | 11.2% | -23.6% | . | . | . | .
N#Cc1cc(C(=O)c2ccccc2OCC(=O)Nc2ccccc2Cl)cn(C2CCCCC2)c1=O | -5.3 | ? | -1.5% | -22.0 | -6.9% | -2.1% | . | . | . | .
C=C(C(=O)c1ccccc1)C(CC(=O)c1ccccc1)c1ccccc1 (stereo unspecified) | -95.0* | 12.6µM* | 11.6µM* | -3.6 | ? | 4.2% | 9.2µM* | 10.3µM* | 9.2µM* | -17.0%
O=C(NCCNC(=O)c1cc(OCC(F)(F)F)ccc1OCC(F)(F)F)Nc1cccc(C(F)(F)F)c1 | ? | ? | -25.1% | 7.2 | -15.3% | -41.1% | . | . | . | .
Cc1ccc(NC(=S)/N=C(\N)Nc2nc(C)c3cc(C)ccc3n2)c(C)c1 | -17.0 | 10µM* | ? | 3.0 | -12.2% | -30.6% | 4.61µM* | -25.8% | ? | 14.9%
CCCCN(C)S(=O)(=O)c1ccc(C(=O)Nc2sc3c(c2C(=O)OCC)CCN(C(C)C)C3)cc1 | . | 35.8% | . | . | . | -55.2% | . | . | . | .
